Measurements taken from PubChem BioAssay AID624297 (National Center for Advancing Translational Sciences (NCATS), 2012).
Values joined by “and” are separate entries in the source; they are usually repeats but may differ in a detail not shown here. Equal values may be shown once. Hit rate of the full screen: of about 340,000 compounds, about 6,200 (1.8%) were called active. Not shown: some 10% with an inconclusive outcome. Calls follow the shape of the dose curve; as a rule, active = well fitted activation curve with a large enough effect; inconclusive = small, poorly fitted or top-dose-only effect; inactive = no such curve, though single readings can be large or run the other way. Many of the other results were omitted from the sample, so actives are more common in it than they were.

assay: A quantitative high throughput screen for small molecules that induce DNA re-replication in SW480 colon adenocarcinoma cells.; also: nearly all actives have a fitted effect of over 55% in size; as to re-replication activation: % of control where 0% means no effect; settings: Hoechst DNA content imaging, 48 h; series mostly up to 46.1 µM
Summary of the method: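 Image-based read-out: total Hoechst fluorescence of nuclei (405 nm excitation, 500-530 nm emission), with hits raising the fraction of high-intensity nuclei. SW480 colon cells incubated 48 hr with compounds at 37 C.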
Potency is read from the fitted curve at half-maximal effect.

Potency, inactive:
O=C(COc1ccc(Cl)cc1)NCCC1=CCCCC1
COC(=O)Cc1csc(Nc2c(C)n(C)n(-c3ccccc3)c2=O)n1
COc1cccc(/C=N/NC(=O)CNC(=O)c2ccc(S(=O)(=O)N3CCOCC3)cc2)c1OC
CC1CCCCC1NC(=O)COc1ccc(C#N)cc1 (stereo not given)
COC(=O)[C@]1(CC(C)C)N[C@H](c2ccc(SC3CCCCC3)cc2)[C@@H]2C(=O)N(C)C(=O)[C@@H]21
COc1cccc(NC(=O)COc2cccnc2[N+](=O)[O-])c1
CNC(=S)NNC(=O)c1cccn(Cc2ccccc2)c1=O
CCc1nnc(NC(=O)c2sc3nc(C)cc(COC)c3c2N)s1
COCCN(C(=O)C(C)N1C(=O)c2ccccc2C1=O)c1c(N)n(CC(C)C)c(=O)[nH]c1=O (stereo not given)
CC1=CC(=NNS(=O)(=O)c2ccc([N+](=O)[O-])cc2)CC(C)(C)C1
O=C(O)C(c1cccs1)C1(O)CCCCC1 (stereo not given)
CCCCSc1nc2ccccc2[nH]1
Oc1ccccc1N1CCN(c2ncnc3sc(-c4ccccc4)cc23)CC1
Cc1ccc(/C=C/C(=O)Nc2ccc([N+](=O)[O-])c(NC(=O)/C=C/c3ccc(C)o3)c2)o1
COc1ccc(-c2cn(-c3ccc(OC)cc3)c(=S)[nH]2)cc1
CC[C@]12c3[nH]c4cc(CCC(=O)N(C)C)ccc4c3CCN1C(=O)[C@@H](CC(=O)NCCCN(C)C)C[C@@H]2C(=O)N1CCN(C(=O)c2ccco2)CC1
O=C(Cc1ccc(Br)cc1)N1CCN(c2ccccn2)CC1
Cc1ccc(-n2c(O)c(C=Nc3ccc(S(=O)(=O)Nc4ncccn4)cc3)c3ccccc3c2=O)cc1C
Cc1cc(C)nc(N/N=C/c2c(C)oc3ccccc23)n1
COc1ccc(N=C(C)c2sc3ccccc3c2O)cc1
O=C(c1cnccn1)N1CCN(S(=O)(=O)c2cccc(Cl)c2)CC1
Nc1nc(-c2ccccc2)cc(-c2ccccc2)n1
O=C(O)c1ccc(S(=O)(=O)c2ccccc2)s1
NC(=O)C1(N2CCCC2)CCN(Cc2ccccc2)CC1
Cc1ccnc(NC(=O)c2ccco2)n1
CS(=O)(=O)c1ccc(C(=O)NNC(=O)c2cccs2)cc1
COC1=NC2=NCCN2C(OC)=N1
CCCSc1ccc([C@H]2N[C@@](Cc3ccccc3)(C(=O)OC)[C@H]3C(=O)N(C)C(=O)[C@@H]23)cc1
Cc1nn(C)cc1/C=N/NC(=O)c1sc2ccccc2c1Cl
Cc1cccc(C(=O)OCC(=O)NC(C)C2CC3CCC2C3)c1O (stereo not given)
Cc1ccc(S(=O)(=O)N2CCN(C(=O)CN3C(=O)NC(C)(c4ccc(Cl)cc4)C3=O)CC2)c(C)c1 (stereo not given)
CC(=O)c1ccc(NC(=O)C(C)OC(=O)c2ccc(NS(=O)(=O)c3ccc4[nH]c(=O)[nH]c4c3)cc2)cc1 (stereo not given)
NC(=O)C1(Nc2ccc([N+](=O)[O-])cc2)CCCC1
N#CC(Cc1cc2ccccc2n1S(=O)(=O)c1ccccc1)OCc1ccccc1 (stereo not given)
C/C(=N/OC(=O)c1c(-c2c(F)cccc2Cl)noc1C)c1cnccn1
COc1ccc(C(CNC(=O)c2cccc(S(=O)(=O)Nc3ccc(Br)cc3)c2)N(C)C)cc1 (stereo not given)
Cc1ccc(/C=N/NC(=S)NC2CCCCC2)o1
COc1ccc(CSc2nc(N3CCOCC3)c3c(c2C#N)CC(C)(C)OC3)cc1
COc1ccc(C)cc1NC(=O)CSc1cccc[n+]1[O-]
COc1ccc2c(CC(=O)NNC(=O)c3ccccc3F)coc2c1
CC(=O)C(CC(=O)N1CCCC1)C(=O)Nc1ccc(Cl)cc1 (stereo not given)
CCN(CC)S(=O)(=O)c1cc(C(=O)Nc2cc(S(=O)(=O)N3CCOCC3)ccc2N2CCCC2)ccc1F
COc1ccc(CC(=O)N[C@@H]2c3cc(OC)c(OC)cc3C[C@H]2OCc2ccccc2)cc1
COc1ccc2oc(N)nc2c1
COc1ccc(S(=O)(=O)N(C)C[C@H]2Oc3c(NC(=O)Nc4ccc5c(c4)OCO5)cccc3C(=O)N([C@H](C)CO)C[C@@H]2C)cc1
O=C1CC(C(=O)O)NC(=S)N1 (stereo not given)
N#Cc1c(C(F)(F)F)cc(-c2ccc(Cl)cc2)nc1SCC(=O)O
O=C(COC(=O)Cc1ccc([N+](=O)[O-])cc1)NC1CCCCCC1
Nn1c(SCC(=O)Nc2ccc3c(c2)CCC3)nnc1C1CC1
Cc1cccc(C)c1NC(=O)CSc1ccc([N+](=O)[O-])cn1
Cc1c(Cl)cnc(NC(=O)COC(=O)C2CCCC2)c1Cl
O=C(CN1C(=O)NC2(CCCC2)C1=O)Nc1cc(C(F)(F)F)ccc1N1CCOCC1
Cc1ccc(S(=O)(=O)N2CCCCC2)cc1C(=O)N1CCN(CCO)CC1
O=C(CN1C(=O)NC2(CCOc3ccccc32)C1=O)Nc1cccc([N+](=O)[O-])c1 (stereo not given)
Cc1nc2ccccc2c(C(=O)O)c1-c1ccccn1
C=CC[C@H](CC(=O)N(CCO)Cc1ccccc1)C(=O)N[C@@H](COC(=O)[C@@H](CC=C)Cc1ccc(F)cc1)Cc1ccccc1
COc1ccc(C(CNC(=O)COc2ccc([N+](=O)[O-])cc2)N2CCCCC2)cc1 (stereo not given)
C/C=C/c1ccc(OCC(=O)NNC(=O)CN(C)S(=O)(=O)c2ccc(C)cc2)c(OC)c1
C#CCOCCOCCOCCNc1nc(N2CCN(C(=O)Cn3cc(CCO)nn3)CC2)nc(N2CCN(C(=O)Cn3cc(CCCN=C(N)N)nn3)CC2)n1
NC(=O)c1ncn([C@@H]2O[C@H](CN=C3NS(=O)(=O)c4ccccc43)[C@@H](O)[C@H]2O)n1
CNC(=S)NNC(=O)c1sccc1OCc1ccccc1
COc1ccc(C(=O)N[C@H](C(=O)NCc2ccccc2)C(C)C)cc1
O=C(NNC(=O)C1CCCC1)c1ccc(F)cc1
CCOc1ccccc1CNS(=O)(=O)c1cc(-c2cc(C)no2)ccc1C
CN(C)C(=O)CCc1ccc2c3c([nH]c2c1)[C@]1(C)[C@@H](C(=O)N2CCCCC2)C[C@H](CC(=O)NCCC2=CCCCC2)C(=O)N1CC3
O=C(NN=CC=Cc1ccccc1)C(O)C(O)C(=O)NN=CC=Cc1ccccc1 (stereo not given)
CCOC(=O)C(CO)NC(=O)C1(NC(C)=O)CCCC1 (stereo not given)
O=C(Nc1cccc(S(=O)(=O)N2CCCCC2)c1)c1cncc(Br)c1
N#CCc1c[nH]c2ccc([N+](=O)[O-])cc12
COc1cc(C(=O)N2CCN(S(=O)(=O)c3ccc(C(C)C)cc3)CC2)ccc1OCC(=O)N1CCOCC1
CCN([C@H](CO)C(C)C)S(=O)(=O)c1ccccc1Br
CC(C)(C)OC(=O)C[C@@H]1C/C=C\C[C@@H](CC(=O)N[C@@H](CO)Cc2ccccc2)C(=O)N2CCC[C@H]2COC1=O
CC(C)(O)c1ccccc1CC[C@H](SCC1(CC(=O)O)CC1)c1cccc(/C=C/c2ccc3ccc(Cl)cc3n2)c1
CC(C)(C)S(=O)(=O)N1Cc2cc(CO)cc(CCO)c2[C@H]1CCO
O=C(Nc1ccccn1)C1CCN(S(=O)(=O)c2ccccc2)CC1
CN1CCN(C(=O)c2ccc(-c3ccc(Br)cc3)o2)CC1
Cc1nnc(Sc2nc3c(c(=O)[nH]c(=O)n3C)n2Cc2ccccc2)s1
C=CCn1c(=O)n(C)c2c(=O)n(C)c(=O)n(C)c21
CS(=O)(=O)Nc1ccccc1C(=O)OCC(=O)NC1CC1

Potency, active:
COC(=O)Nc1nc2ccc(Sc3ccccc3)cc2[nH]1 640 nM and 2.06 µM
CCOc1ccc(N/C=C/C(=O)c2cc(OC)c(OC)c(OC)c2)cc1 0.58 µM
O=C1/C(=C\c2cccnc2)CN(Cc2ccccc2)C/C1=C\c1cccnc1 0.13 µM
COc1ccc(/C=C(\C#N)c2c[nH]c3ccccc23)cc1 18.4 µM
O=[N+]([O-])c1ccccc1S(=O)(=O)Nc1cccc2cccnc12 13 µM
Cc1nnc(OCC(=O)NCCC2=CCCCC2)c2ccccc12 16.4 µM
Nc1cccc2c1C(=O)N(Cc1nnc(-c3ccccc3Br)o1)C2=O 16.4 µM
Cc1ccc(-n2[nH]c(C)c(/C=N/N3C(=O)c4cccc5cccc(c45)C3=O)c2=O)cc1 16.4 µM
CC(CN1CCCCC1)c1ccccc1 (stereo not given) 5.8 µM
CCc1ccc(C(=O)C(C)OC(=O)CN2C(=O)NC3(CCCC3)C2=O)cc1 (stereo not given) 3.26 µM
C=CCN(CC=C)S(=O)(=O)c1ccc(C(=O)Nc2nc3c(s2)CCc2ccccc2-3)cc1 14.6 µM
CCn1c(=N)c(S(=O)(=O)c2ccc(F)cc2)cc2c(=O)n3ccccc3nc21 20.6 µM
CCOc1cccc(/C=N/NC(=S)NCCN2CCOCC2)c1O 1.46 µM
C=C1c2cccc(OC)c2O[C@H](C(=O)OCC)[C@@H]1CCCCCC 20.6 µM
CNC(=S)NNC(=O)c1oc2nc(-c3ccccc3)cc(-c3ccco3)c2c1N 14.6 µM
Cc1cc(C2=NNC(=Nc3ccc(S(=O)(=O)N4CCOCC4)cc3)SC2)c(C)n1CC1CCCO1 (stereo not given) 3.66 µM
COc1ccc(-c2cc(C(F)(F)F)nc(S(C)(=O)=O)n2)cc1OC 4.11 µM
COc1ccc(N2C(=O)/C(=C\c3ccco3)N=C2SCC(N)=O)cc1Cl 18.4 µM
CC(C)Cn1c(N)c(C(=O)NCc2cccs2)c2nc3ccccc3nc21 5.17 µM
COc1ccccc1NC1=NC(c2ccc(Cl)cc2)N=C(N)N1 (stereo not given) 20.6 µM

re-replication activation, inactive:
O=[N+]([O-])c1ccc(COc2ccccc2CN2CCOCC2)cc1 -7.64% [at 9.22 µM]
